Nrf2 inh: Nrf2 pathway inhibition; AID 504444; A549 ARE-Fluc reporter, luciferase luminescence, 18-24 h; Potency, µM (top dose mostly 46 µM), for inactives: at the top dose activity change, negative = inhibition, actives largely listed as inhibitors; actives 2.1% (n = 360,000); note: % is set by controls: 0 for no effect and ±100 for the full control effect; nearly all actives have a fitted effect of over 60% in size
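Nrf2 activity is the BugLite luminescence, read 15 min after reagent at room temperature, following CellTiter-Fluor cytotoxicity readout (30 min, 37C). Compound titrations were applied for 18-24 h to 5000 A549 ARE_Fluc cells/well in 5% FBS OPTI-MEM.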
A549 tox: A549 cytotoxicity, counter-screen for Nrf2 inhibitors. A549 ARE-Fluc cells, CellTiter-Fluor viability, 18-24 h. Potency, µM (top dose mostly 46 µM), without a hit: at the highest dose activity change, negative = cytotoxicity, actives largely listed as inhibitors. actives 0.16% (n = 390,000). AID 504648; note: % is set by controls: 0 for no effect and ±100 for the full control effect
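Cytotoxicity counterscreen: CellTiter-Fluor fluorescence was measured in A549 ARE_Fluc cells after 18-24 h of compound exposure in a concentration series. The subsequent BugLite luminescent read reports ARE-luciferase activity.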
Pin1 inhibitor: human Pin1 inhibition. Q13526. Pin1 FP peptide displacement, HiFluor488, 10 min. Potency, µM (doses to about 115 µM), for inactives: top-dose activity, negative = inhibition, usual class: inhibitors. actives 0.009% (n = 390,000). AID 504891; active = well fitted inhibition curve with a large enough effect in the polarisation, with a control signal flat, not every such curve was filed as active; inconclusive = small, poorly fitted or top-dose-only effect, or effect the other way, or a change in a side signal; inactive = no such curve, though single readings can be large or run the other way; the % refers to the polarisation; note: % is set by controls: 0 for no effect and ±100 for the full control effect
Target sequence (Q13526 whole entry, looked up): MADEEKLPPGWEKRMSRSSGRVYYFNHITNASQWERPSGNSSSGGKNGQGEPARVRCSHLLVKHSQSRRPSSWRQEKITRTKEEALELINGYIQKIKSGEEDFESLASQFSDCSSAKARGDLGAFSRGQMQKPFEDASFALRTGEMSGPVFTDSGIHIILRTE
Nrf2 ARE act: Nrf2 pathway activation; Potency, µM (top dose mostly 46.1 µM), for the others: at the highest dose activation, usual class: activators; actives 0.31% (n = 410,000); AREc32 ARE-luciferase reporter (MCF7-derived line), luminescence, 24 h; note: % of control where 0% means no effect; nearly all actives have a fitted effect of over 65% in size
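ARE-driven firefly luciferase activity in AREc32 cells measured after a 24 hr compound exposure at 37 deg C, using Steady-Glo reagent and a 30 min room-temperature hold.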
Numbers without * were called inactive; ? = inconclusive; / = no result shown. Only some compounds are listed: those with a hit (about 2.2% of all), similar ones and a draw of the others. Unless noted, calls come from the whole dose curve; as a rule, active = well fitted curve in the direction sought with a large enough effect; inconclusive = small, poorly fitted or top-dose-only effect, or another doubt; inactive = no such curve, though single readings can be large; an effect the other way counts as inactive or inconclusive. Potency is the fitted concentration of half-maximal effect.

SMILES | Nrf2 inh | A549 tox | Pin1 inhibitor | Nrf2 ARE act
CC1(C)CC(=O)C2=C(C1)OC(N)=C([N+](=O)[O-])C2c1ccc(C#N)s1 (centres undefined) | -2.4% | 18.9% | -9.8% | ?
COc1cccc(NC(=O)CSC2=Nc3ccccc3C3=NC(CCC(=O)NCCc4ccccc4)C(=O)N23)c1 (centres undefined) | / | 1.9% | 21.3% | 6.1%
CCCOP(=O)(OCCC)C(Nc1ccc(C(C)C)cc1)c1ccc([N+](=O)[O-])cc1 (centres undefined) | ? | -23.4% | 1.2% | 3.1%
COC(=O)C1=C(c2ccccc2OCc2ccccc2)C[C@@H]2CC[C@H]1N2C(=O)NCc1cccc(C(F)(F)F)c1 | 16.4µM* | -16.2% | 2.4% | -1.0%
Cc1ccc(Nc2nnc(-c3ccc(C)c(S(=O)(=O)NCc4nc5ccccc5[nH]4)c3)c3ccccc23)cc1 | -1.9% | -15.6% | 60.7% | 12.7%
Cc1ccc(Cn2c(SCc3ccc(C(=O)NC4CCCC4)cc3)nc3ccncc32)cc1 | ? | -13.4% | 32.8% | -3.6%
N#Cc1cc2c(nc1SCC(=O)Nc1ccc(F)c(Cl)c1)C1CCN2CC1 | 18.5% | -10.0% | 2.1% | 0.6%
CCN(CC)C(=O)c1ccc(NC(=O)c2cc(S(=O)(=O)N3CCCCCC3)ccc2OC)cc1 | ? | -3.9% | -2.2% | 0.0%
COC(=O)C1=C(c2ccc(F)cc2OCc2ccccc2)C[C@@H]2CC[C@H]1N2C(=O)NCc1ccccc1 | 16.4µM* | ? | ? | 0.8%
CCOc1ccc(S(=O)(=O)N(CC(=O)NCc2ccccc2OC)c2ccccc2)cc1 | 16.4µM* | -27.7% | -4.5% | 0.4%
Fc1ccc(CCNCc2ccc(Cl)c(Cl)c2)cc1 | 11.6µM* | ? | 9.4% | 0.4%
O=C(COc1ccccc1Cl)N1CCCC(N2CCN(c3ccc(F)cc3)CC2)C1 (centres undefined) | 1.0% | 0.4% | -0.7% | -0.5%
COC(=O)C1=C(c2ccccc2OCc2ccccc2)C[C@@H]2CC[C@H]1N2C(=O)NCc1ccc(C(F)(F)F)cc1 | 16.4µM* | -12.7% | 7.2% | -0.6%
COC(=O)C1=C(c2ccc(F)cc2OCc2ccccc2)C[C@@H]2CC[C@H]1N2C(=O)NCc1ccc2c(c1)OCO2 | 18.4µM* | -16.8% | 6.8% | 0.5%
O=C(Cc1ccc(S(=O)(=O)N2CCCC2)s1)N1CCN(c2ccc(F)cc2)CC1 | 18.4µM* | -12.0% | 0.2% | -0.6%
CC1=CC(=C2C(=O)NC(=S)NC2=O)C=C(C(F)(F)F)N1Cc1ccccc1 | ? | 14.6µM* | 3.7% | 0.4%
CC1=C(O)C(=O)C=C2C1=CC=C1C2(C)CCC2(C)C3CC(C)(C(=O)O)CCC3(C)CCC12C (centres undefined) | 18.4µM* | ? | ? | -3.4%
CC(C)COP(=O)(OCC(C)C)C(Nc1ccccc1)c1ccccc1 (centres undefined) | ? | -2.5% | 3.5% | 3.5%
O=P(Oc1ccccc1)(Oc1ccccc1)C(Nc1ccccc1)c1ccccc1 (centres undefined) | 20.6µM* | -15.7% | -9.0% | 0.0%
COC(=O)C1=C(c2ccccc2OCc2ccccc2)C[C@@H]2CC[C@H]1N2C(=O)NCc1ccc(Br)cc1 | 20.6µM* | -17.0% | 2.6% | -0.7%
Cc1ccsc1C(=O)C1CCCN(Cc2cnc(N3CCOCC3)s2)C1 (centres undefined) | 18.4µM* | ? | -10.3% | 2.0%
COc1ccc(C2/C=C\CN(C(=O)Oc3ccc(C(F)(F)F)cc3)CC(=O)N2Cc2ccc(F)cc2)cc1 (centres undefined) | ? | ? | ? | 5.9%
COc1cc(C2c3cc4c(c(O)c3CC3COC(=O)C32)OCO4)cc(OC)c1O (centres undefined) | ? | -1.3% | 15.5% | /
CCOC(=O)CN1C(=O)N[C@@H](c2cccc(C(F)(F)F)c2)C(C(C)=O)=C1C | ? | 4.1% | -1.1% | 0.5%
[O]=[Sb]([OH])([OH])[c]1ccccc1 | -0.9% | 0.1% | / | /
COC(=O)C1=C(c2ccc(F)cc2OCc2ccccc2)C[C@@H]2CC[C@H]1N2C(=O)NCc1ccc(C(F)(F)F)cc1 | 18.4µM* | -9.2% | 15.0% | 4.7%
COC(=O)C1=C(c2ccccc2OCc2ccccc2)C[C@@H]2CC[C@H]1N2C(=O)NCc1ccccc1 | ? | 2.8% | 14.7% | 2.2%

Assay outcomes as filed in PubChem BioAssay.
